Drawing on PubChem BioAssay (NCATS), this text covers Potency for 37 molecules.

The nature of assay [1]: qHTS for Inhibitors of the Functional Ribonucleoprotein Complex (vRNP) of Lymphocytic Choriomeningitis Arenaviruses (LCMV): Viability assay - alamar blue signal for LCMV Primary Screen (AID 1347085; calls by dose curve; tested in HEK293 reporter line; further: nearly all actives have a fitted effect of over 80% in size; further: potency means the concentration at half of the fitted maximal effect).
The target in assay [2] is Nucleoprotein (Lymphocytic choriomeningitis virus (strain Armstrong)) (UniProt P09992). The assay is described as follows: qHTS for Inhibitors of the Functional Ribonucleoprotein Complex (vRNP) of Lymphocytic Choriomeningitis Arenaviruses (LCMV): LCMV Primary Screen - GLuc reporter signal (AID 1347086). Further: nearly all actives have a fitted effect of over 70% in size. Further: potency means the concentration at half of the fitted maximal effect.
The nature of assay [3]: qHTS of pediatric cancer cell lines to identify multiple opportunities for drug repurposing: Primary screen for TC32 cells (AID 1347089; active means well fitted curve in the direction sought with a large enough effect; an effect the other way counts as inactive or inconclusive; further: nearly all actives have a fitted effect of over 60% in size). In a few lines:
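TC32 cells, 500-1,000/well in growth medium, compound-treated 48 h at 37 °C; viability from CellTiter-Glo luminescence. Primary screen: MIPE 11-point (0.78 nM–46 µM final), NPC 8-point (0.59 nM–46 µM final); confirmatory at 11-point dilutions.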

Assay [4] is described as follows: qHTS of pediatric cancer cell lines to identify multiple opportunities for drug repurposing: Primary screen for DAOY cells (AID 1347090; active means well fitted curve in the direction sought with a large enough effect; an effect the other way counts as inactive or inconclusive; further: series mostly up to about 46 µM; nearly all actives have a fitted effect of over 55% in size). In a few lines:
(§1)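 Viability measured as metabolically active cells via CellTiter-Glo luminescence following 48 hours of compound exposure, 11-point dilutions in confirmatory testing. 500-1,000 cells/well plated 5 hours before dosing; controls were DMSO and 2.3 µM bortezomib.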

Assay [5] is described as follows: qHTS of pediatric cancer cell lines to identify multiple opportunities for drug repurposing: Primary screen for SJ-GBM2 cells (AID 1347091; active means well fitted curve in the direction sought with a large enough effect; an effect the other way counts as inactive or inconclusive). Summed up:
as §1
In general terms: In qHTS, concentration-response curves come from the screen itself.

A short description of assay [6]: qHTS of pediatric cancer cell lines to identify multiple opportunities for drug repurposing: Primary screen for A673 cells (AID 1347092; active means well fitted curve in the direction sought with a large enough effect; an effect the other way counts as inactive or inconclusive; further: nearly all actives have a fitted effect of over 45% in size). In a few lines: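 A673 cells (500-1,000 cells/well) were treated 48 hours at 37 degrees C with compounds at 11-point (0.78 nM to 46 µM) or 8-point (0.59 nM to 46 µM) dilutions. Viability read by CellTiter-Glo luminescence; concentration-response curves fitted.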

The nature of assay [7]: qHTS of pediatric cancer cell lines to identify multiple opportunities for drug repurposing: Primary screen for SK-N-MC cells (AID 1347093; active means well fitted curve in the direction sought with a large enough effect; an effect the other way counts as inactive or inconclusive; further: series mostly up to about 46 µM). In a few lines: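 Metabolically active cells were quantified by ATP-dependent luminescence (CellTiter-Glo, 15 min at room temperature) following 48 h treatment. Cells had been plated at 500-1,000 per well and settled for 5 h beforehand.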

Assay [8] can be described thus: qHTS of pediatric cancer cell lines to identify multiple opportunities for drug repurposing: Primary screen for BT-37 cells (AID 1347094; active means well fitted curve in the direction sought with a large enough effect; an effect the other way counts as inactive or inconclusive; further: series mostly up to about 57 µM). In a few lines: (§2)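 Phenotypic viability qHTS, 48 h compound exposure, CellTiter-Glo luminescence read-out; multi-concentration dosing so that potency and efficacy derive directly from the primary screen's curves.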
The nature of assay [9]: qHTS of pediatric cancer cell lines to identify multiple opportunities for drug repurposing: Primary screen for NB-EBc1 cells (AID 1347095; active means well fitted curve in the direction sought with a large enough effect; an effect the other way counts as inactive or inconclusive). In a few lines:
as §2

Assay [10] in a line: qHTS of pediatric cancer cell lines to identify multiple opportunities for drug repurposing: Primary screen for U-2 OS cells (AID 1347096; active means well fitted curve in the direction sought with a large enough effect; an effect the other way counts as inactive or inconclusive; further: nearly all actives have a fitted effect of over 50% in size). Summed up: (§3)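 Viability after 48 h compound treatment at 37C, 500-1,000 cells/well, read as ATP luminescence with CellTiter-Glo. Primary screens used 11-point (MIPE, 0.78 nM-46 µM) or 8-point (NPC, 0.59 nM-46 µM) final concentrations; follow-up screens used 11-point dilutions.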

The nature of assay [11]: qHTS of pediatric cancer cell lines to identify multiple opportunities for drug repurposing: Primary screen for Saos-2 cells (AID 1347097; active means well fitted curve in the direction sought with a large enough effect; an effect the other way counts as inactive or inconclusive; further: nearly all actives have a fitted effect of over 40% in size). In a few lines:
as §2

Assay [12] can be described thus: qHTS of pediatric cancer cell lines to identify multiple opportunities for drug repurposing: Primary screen for SK-N-SH cells (AID 1347098; active means well fitted curve in the direction sought with a large enough effect; an effect the other way counts as inactive or inconclusive;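 further: DMSO served as neutral control and bortezomib at 2.3 µM as positive control; nearly all actives have a fitted effect of over 65% in size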). Summed up:
(§4)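 Cells (500-1,000/well) rested 5 h, then received compounds for 48 h; metabolically active cells were measured by CellTiter-Glo luminescence. Final concentrations spanned up to 46 µM (MIPE, 11-point) or 0.59 nM-46 µM (NPC, 8-point) in primary screens, 11-point in follow-ups.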

Assay [13] can be described thus: qHTS of pediatric cancer cell lines to identify multiple opportunities for drug repurposing: Primary screen for NB1643 cells (AID 1347099; active means well fitted curve in the direction sought with a large enough effect; an effect the other way counts as inactive or inconclusive; further: nearly all actives have a fitted effect of over 50% in size). In a few lines: as §2
A short description of assay [14]: qHTS of pediatric cancer cell lines to identify multiple opportunities for drug repurposing: Primary screen for LAN-5 cells (AID 1347100; active means well fitted curve in the direction sought with a large enough effect; an effect the other way counts as inactive or inconclusive). In a few lines:
as §3

Assay [15] in a line: qHTS of pediatric cancer cell lines to identify multiple opportunities for drug repurposing: Primary screen for BT-12 cells (AID 1347101; active means well fitted curve in the direction sought with a large enough effect; an effect the other way counts as inactive or inconclusive; further: nearly all actives have a fitted effect of over 25% in size). Summed up: as §4
Assay [16] is described as follows: qHTS of pediatric cancer cell lines to identify multiple opportunities for drug repurposing: Primary screen for Rh18 cells (AID 1347102; active means well fitted curve in the direction sought with a large enough effect; an effect the other way counts as inactive or inconclusive; further: nearly all actives have a fitted effect of over 65% in size). In a few lines: as §3
The nature of assay [17]: qHTS of pediatric cancer cell lines to identify multiple opportunities for drug repurposing: Primary screen for OHS-50 cells (AID 1347103; active means well fitted curve in the direction sought with a large enough effect; an effect the other way counts as inactive or inconclusive; further: nearly all actives have a fitted effect of over 40% in size). In a few lines: as §4
Assay [18] in a line: qHTS of pediatric cancer cell lines to identify multiple opportunities for drug repurposing: Primary screen for RD cells (AID 1347104; active means well fitted curve in the direction sought with a large enough effect; an effect the other way counts as inactive or inconclusive; further: nearly all actives have a fitted effect of over 55% in size). Summed up: as §2
Assay [19] in a line: qHTS of pediatric cancer cell lines to identify multiple opportunities for drug repurposing: Primary screen for MG 63 (6-TG R) cells (AID 1347105; active means well fitted curve in the direction sought with a large enough effect; an effect the other way counts as inactive or inconclusive; further: nearly all actives have a fitted effect of over 50% in size). In a few lines: as §2
The nature of assay [20]: qHTS of pediatric cancer cell lines to identify multiple opportunities for drug repurposing: Primary screen for control Hh wild type fibroblast cells (AID 1347106; active means well fitted curve in the direction sought with a large enough effect; an effect the other way counts as inactive or inconclusive;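 further: series mostly up to about 46 µM; a drop in luminescence marks cytotoxicity and a rise apparent proliferation; nearly all actives have a fitted effect of over 55% in size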). In a few lines:
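Cells (500-1,000/well) in growth media were settled 5 h at 37 degrees C, then given compounds for 48 h. Viability was read as CellTiter-Glo luminescence. Primary runs used MIPE at 11 points (0.78 nM-46 µM) and NPC at 8 points (0.59 nM-46 µM); follow-ups used 11 points.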

Each structure is given as a SMILES string. Results filed as inconclusive are left out. Activity calls are given as the source filed them. Unless noted, the call rests on the fitted dose curve.

Sequence of Nucleoprotein (Lymphocytic choriomeningitis virus (strain Armstrong)) (P09992 whole entry, looked up): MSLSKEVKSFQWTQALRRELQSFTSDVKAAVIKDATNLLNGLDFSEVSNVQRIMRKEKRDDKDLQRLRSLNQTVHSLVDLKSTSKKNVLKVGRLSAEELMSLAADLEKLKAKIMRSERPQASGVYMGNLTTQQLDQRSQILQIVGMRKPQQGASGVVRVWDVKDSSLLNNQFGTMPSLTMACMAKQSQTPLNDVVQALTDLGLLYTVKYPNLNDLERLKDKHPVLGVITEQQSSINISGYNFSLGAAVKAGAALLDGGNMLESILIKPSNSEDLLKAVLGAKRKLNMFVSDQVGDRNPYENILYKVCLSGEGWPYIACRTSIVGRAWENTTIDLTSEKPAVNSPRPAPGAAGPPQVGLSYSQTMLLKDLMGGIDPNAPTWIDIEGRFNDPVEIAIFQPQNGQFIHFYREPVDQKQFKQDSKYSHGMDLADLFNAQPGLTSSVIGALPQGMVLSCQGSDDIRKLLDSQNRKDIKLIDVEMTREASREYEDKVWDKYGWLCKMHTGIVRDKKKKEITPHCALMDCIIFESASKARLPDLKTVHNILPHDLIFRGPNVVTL

`CN(C)c1ccc(C2Nc3ccc4ccccc4c3C3=C2C(=O)CC(C)(C)C3)cc1Br` (configuration not stated): the Potency result in assay [1] and in assay [2] was “inactive” each time.
Regarding `O=C(Nc1ccccc1-c1cn2c(CN3CCNCC3)csc2n1)c1cnc2ccccc2n1`, the Potency entry in assay [1] and in assay [2] was “inactive” in each case.
With `CCOC(=O)c1c(C)n(C)c2ccc(O)cc12`, the Potency result in [1] and in assay [2] was “inactive” in each case.
Regarding `Cn1c(NCCN(CCO)CCCc2ccc([N+](=O)[O-])cc2)cc(=O)n(C)c1=O`, the Potency result in assay [1] and in assay [2] was “inactive” in each case.
Consider `CC(C)(C)c1cc(C(C)(C)C)c(NC(=O)c2c[nH]c3ccccc3c2=O)cc1O`, for which the Potency entry in [1] and in assay [2] was “inactive” each time.
For `CC(C)=CCCC(C)=CCCC(C)=CCSc1ccccc1C(=O)O`, the Potency in assay [1] is 9.68 µM (active); in [2] it was 4.32 µM (active).
For the molecule `O=C(NO)c1ccccc1`, the Potency result in assay [1] and in [2] was “inactive” throughout.
For the molecule `Brc1ccccc1-c1ccccc1`, the Potency result in assay [1] and in assay [2] was “inactive” throughout.
`Nc1cccc(S(=O)(=O)N2CCCN(S(=O)(=O)c3ccc4c(c3)OCCO4)CC2)c1`: the Potency entry in assay [1] and in assay [2] was “inactive” in each case.
For `OCc1c[nH]c2ccccc12`, the Potency entry in assay [1] and in [2] was “inactive” each time.
With `CC(C)C[C@H](NC(=O)[C@@H](O)[C@H](N)Cc1ccccc1)C(=O)O`, the Potency result in assay [1] and in assay [2] was “inactive” each time.
`CC(C)(C)NCC(O)c1ccc(O)c(CO)c1` (configuration not stated): the Potency entry in assay [1] and in assay [2] was “inactive” in each case.
In the case of `COc1ccc(-c2c(-c3ccc(O)cc3O)n[nH]c2C)cc1`, the Potency result in assay [1] and in assay [2] was “inactive” throughout.
For `N#C/C(=C1\SCC(c2ccccc2Cl)S1)n1ccnc1` (configuration not stated), the Potency entry in assay [1] and in assay [2] was “inactive” throughout.
Consider `CCCCC(CC)COC(=O)c1ccccc1C(=O)O` (configuration not stated), for which the Potency result in assay [1] and in assay [2] was “inactive” in each case.
With `Nc1nc2c(ncn2CCC(CO)CO)c(=O)[nH]1`, the Potency result in assay [1] and in [2] was “inactive” in each case.
Regarding `O=C(NCCCNc1nc(Nc2cccc(NC(=O)N3CCCC3)c2)ncc1I)c1cccs1`, the Potency in [1] is 34.3 µM (active). The Potency entry in [2] is “inactive”.
For the molecule `NC(=O)Nc1cc(-c2cccc(F)c2)sc1C(=O)N[C@H]1CCCNC1`, the Potency in [1] is 1.53 µM (active); in assay [2], 3.43 µM (active).
On to `COc1cc2nc(N3CCCN(C)CC3)nc(NC3CCN(Cc4ccccc4)CC3)c2cc1OC`, for which the Potency is 21.7 µM (active) in assay [1] and 12.2 µM (active) in assay [2].
Regarding `COc1cc(Oc2ccnc3cc(OC)c(OC)cc23)ccc1NC(=O)NC(C)c1nccs1` (configuration not stated), the Potency result in assay [1] and in [2] was “inactive” each time.
In the case of `CCCCN1CCC(CNC(=O)c2c3n(c4ccccc24)CCCO3)CC1`, the Potency in assay [1] is 7.69 µM (active); in assay [2], 4.32 µM (active).
Turning to `Cc1cccc(-c2[nH]ncc2-c2ccc3ncccc3n2)n1`, the Potency entry in assay [1] and in assay [2] was “inactive” each time.
For `Cn1cnc(CCN)c1`, the Potency entry in assay [1] and in assay [2] was “inactive” each time.
Take `CC(=O)NC(C)c1ccc(Oc2ccc(OC(C)C)cc2)cc1` (configuration not stated): the Potency entry in assay [1] and in assay [2] was “inactive” each time.
As to `COc1cc2c(cc1OC)CN(CCc1ccc(NC(=O)c3cccc4c(=O)c5cccc(OC)c5[nH]c34)cc1)CC2`, the Potency result in [1] and in assay [2] was “inactive” throughout.
Regarding `COc1cc(S(N)(=O)=O)cc(C(=O)O)c1OC`, the Potency entry in assay [1] and in assay [2] was “inactive” each time.
As to `Cc1ccc(-c2ncn(-c3ccc(Nc4nccc(-c5cccc(N6CCOCC6)c5)n4)cc3)n2)cn1`, the Potency in assay [1] is 0.485 µM (active). For the same molecule, the Potency entry in assay [2] is “inactive”.
`Oc1c(I)cc(I)c2cccnc12`: the Potency entry in assay [1] and in assay [2] was “inactive” in each case.
Turning to `CCN1CCN(CC(=O)Nc2ccc(-c3cccc4c(=O)cc(N5CCOCC5)oc34)c3sc4ccccc4c23)CC1`, the Potency in assay [1] and in [2] was 1.22 µM (active) each time.
As for `CCOc1cc(N2CCC(O)CC2)ccc1Nc1ncc2c(n1)N(C)c1ccccc1C(=O)N2C`, the Potency is 6.85 µM (active) in assay [1] and 3.43 µM (active) in assay [2].
In the case of `CC(C[N+](C)(C)C)OC(N)=O` (configuration not stated), the Potency entry in [1] and in [2] was “inactive” each time.
On to `Cn1cncc1[C@@](N)(c1ccc(Cl)cc1)c1ccc2c(c1)c(-c1cccc(Cl)c1)cc(=O)n2C`, for which the Potency in assay [1] is 2.43 µM (active); in assay [2], 1.37 µM (active).
`CCCn1c(=O)c2[nH]c(C34CC5CC3C[C@@H](C5)C4)nc2n(CCC)c1=O`: the Potency result in [1] and in [2] was “inactive” throughout.
In the case of `CC[C@@H]1C(=O)N(C)c2cnc(Nc3ccc(C(=O)NC4CCN(C)CC4)cc3OC)nc2N1C1CCCC1`, the Potency in assay [1] is 0.153 µM (active); in assay [2], 0.0306 µM (active).
Consider `OC[C@H]1O[C@@H](n2cnc3c2NC=NC[C@@H]3O)C[C@H]1O`, for which the Potency entry in assay [1] and in [2] was “inactive” throughout.
With `Cc1c(C(=O)Nc2ccc(N3C[C@@H](C)O[C@@H](C)C3)nc2)cccc1-c1ccc(OC(F)(F)F)cc1`, the Potency result in [1] and in [2] was “inactive” each time.
As for `COC(C)(C)CCCC(C)C/C=C/C(C)=C/C(=O)OC(C)C` (configuration not stated), the Potency entry in assay [1], in [2], in [3], in [4], in assay [5] and in [6] was “inactive” in each case. Further, the Potency result in assay [7], in assay [8], in [9], in assay [10], in assay [11] and in assay [12] was “inactive” each time. Further, the Potency entry in [13], in assay [14], in assay [15], in assay [16], in assay [17] and in assay [18] was “inactive” each time. For the same molecule, the Potency result in [19] and in [20] was “inactive” throughout.
